# The whole screen tested about 89,000 compounds, of which about 10 (0.01%) were called active. About 10% were inconclusive and are not listed. Cut-off read from the data, not from the text of the source: active = activity change below about -37% (passing the limit was not always enough); inconclusive = no clear call, values can overlap the other calls; tested in A549 cells. Only a sample is shown.
# Assay: blocks a specific stage of Vaccinia orthopoxvirus infection, primary screen, cell-based, single point (AID 1053133)
# Conditions: Vaccinia-infected cells, mCherry/Venus stage reporter fluorescence, stronger effect = lower value, concentration not given here; activity change (Venus): measured here: Venus reporter, other viral stage
SMILES,activity change (Venus),activity change (mCherry)
C[C@@H]1CCCCO[C@@H](CN(C)C(=O)Cc2ccccc2)[C@H](C)CN([C@H](C)CO)C(=O)c2cc(NC(=O)Cc3ccccc3)ccc2O1,-23.2%,-29.2% (inactive)
CN(C)C(=O)c1ccc(-c2ccc([C@H]3[C@H](CO)N4C(=O)CN(C(=O)C5CCCC5)C[C@@H]34)cc2)cc1,3.62%,4.76% (inactive)
CO[C@H]1CC[C@H]2CCN(C)C(=O)C[C@@H](c3ccccc3)CN(C)C(=O)c3cccc(C#N)c3OC[C@@H]1O2,36.7%,37.9% (inactive)
COc1ccccc1CNC(=O)C[C@H]1CC[C@@H](NC(=O)CN(C)C)[C@@H](CO)O1,17.1%,6.13% (inactive)
COCC#Cc1ccc([C@H]2[C@@H](CO)N3C(=O)CN(C(=O)C4CCCC4)C[C@@H]23)cc1,10.7%,14.5% (inactive)
CO[C@@H]1CN(C)C(=O)c2cc(NS(=O)(=O)Cc3ccccc3)ccc2OC[C@H](C)NC[C@H]1C,3.49%,-2.28% (inactive)
COc1ccc(NC(=O)N(C)C[C@H]2OCCCC[C@@H](C)Oc3ccc(NS(=O)(=O)c4ccc(F)cc4)cc3C(=O)N([C@H](C)CO)C[C@H]2C)cc1,-16.7%,-18% (inactive)
O=C(C[C@@H]1CC[C@@H]2[C@H](COC[C@@H](O)CN2S(=O)(=O)c2cccc(Cl)c2)O1)N1CCOCC1,10.1%,21.4% (inactive)
O=C(C[C@@H]1CC[C@@H]2[C@H](COC[C@@H](O)CN2Cc2ccc(Cl)cc2)O1)NCc1ccccc1Cl,-11.5%,-7.35% (inactive)
O=C(C[C@@H]1CC[C@@H]2[C@H](COC[C@H](O)CN2S(=O)(=O)c2ccccc2)O1)N[C@H]1CCN(Cc2ccccc2)C1,-6.28%,-10.6% (inactive)
COc1cccc(NC(=O)Nc2ccc3c(c2)C(=O)N(C)C[C@H](OC)[C@@H](C)CN[C@@H](C)CO3)c1,13.8%,1.34% (inactive)
CCC(=O)Nc1ccc2c(c1)OC[C@@H](C)N(Cc1ccccc1OC)C[C@H](C)[C@H](OC)CN(C)C2=O,-6.3%,-3.87% (inactive)
COc1ccccc1-c1ccc([C@H]2[C@@H](CO)N(CC3CC3)C23CN(S(C)(=O)=O)C3)cc1,0.302%,-10.8% (inactive)
O=C(Nc1ccccc1F)N1CC(=O)N2[C@H](CO)[C@H](c3ccc(C#CC4CC4)cc3)[C@@H]2C1,-0.75%,-2.67% (inactive)

# — PubChem BioAssay AID1053133 (Broad Institute, 2014)
